We go through 15 compounds from PubChem BioAssay (NCATS).

A short description of assay [1]: Cellular Toxicity (caspase-3) HepG2 (AID 654).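 Further: cells exposed to compound for 16 hours before reading; 0% = DMSO alone and 100% = caspase signal from 100 µM tamoxifen.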 In short, it runs like this:
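Caspase 3/7 activation is measured as a luminescence increase (aminoluciferin substrate) after 16 h compound exposure of human hepatocarcinoma HepG2 cells. AC50 values are Hill fits, scaled between DMSO baseline and 100 uM tamoxifen stimulation.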

The nature of assay [2]: Cellular Toxicity (caspase-3) Jurkat (AID 655).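 Further: cells exposed to compound for 16 h at 37 °C before reading.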 Further: potency means the concentration at half of the fitted maximal effect. In short, it runs like this: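 Jurkat cells (5000/well) in complete medium were treated with compounds for 16 hr at 37 °C, then Caspase-Glo 3/7 luminescence was read after 20 min at room temperature. Data normalized to DMSO (basal) and 100 uM tamoxifen (100%); AC50 from Hill fit.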
Assay [3] can be described thus: Cellular Toxicity (caspase-3) HUV-EC-C (AID 656). In short, it runs like this: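 HUV-EC-C endothelial cells, 1000/well, were pre-incubated 5 hr at 37°C, then exposed to compounds for 16 hr at 37°C. Caspase-Glo 3/7 luminescence was read after 20 min at room temperature. AC50 came from Hill fits, normalized to DMSO and 100 uM tamoxifen.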
A short description of assay [4]: Cellular Toxicity (caspase-3) SHSY5Y (AID 657). Further: potency means the concentration at half of the fitted maximal effect. In short, it runs like this: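 SH-SY5Y human neuroblastoma cells (1500/well) were treated with compounds for 16 h at 37 °C, then Caspase-Glo 3/7 luminescence was read after 1 h at room temperature. Data normalized to DMSO and 10 uM staurosporine; AC50 from Hill fits.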
A short description of assay [5]: Cellular Toxicity (caspase-3) BJ (AID 658). Further: potency means the concentration at half of the fitted maximal effect.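 On caspase-3 activation: 0% = DMSO basal and 100% = 10 µM staurosporine.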 The following applies: Potency: caspase-3 activation. In short, it runs like this:
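Caspase-Glo 3/7 luminescence, read 1 hr after reagent at room temperature, in normal BJ fibroblasts exposed 16 hours at 37 °C. AC50 values from Hill-equation concentration-response, scaled between DMSO basal and 10 uM staurosporine as 100%.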

Assay [6] can be described thus: Cellular Toxicity (caspase-3) MRC-5 (AID 659).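 Further: 0% = DMSO basal and 100% = 10 µM staurosporine.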 In short, it runs like this: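 Luminescent Caspase-Glo 3/7 read-out (1 h, room temperature) after a 16 h, 37 °C compound exposure of MRC-5 lung fibroblasts at 1500 cells/well. Concentration-response AC50 from Hill equation; 0% DMSO, 100% 10 uM staurosporine.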
Assay [7] is described as follows: Cellular Toxicity (caspase-3) Mesangial (AID 660).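 Further: combined caspase 3 and 7 activity read by Caspase-Glo luminescence; cells exposed to compound for 16 h before the caspase read.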 In short, it runs like this: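 Caspase 3/7 activation measured by Caspase-Glo 3/7 luminescence (20 min, room temperature) following 16 h exposure of mesangial cells (1000/well); AC50 from Hill-equation fit, normalized to DMSO and 100 uM tamoxifen.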
Assay [8] can be described thus: Cellular Toxicity (caspase-3) H-4-II-E (AID 663).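 Further: cells exposed to compound for 16 hr before readout.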 In short, it runs like this:
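Caspase 3/7 activation measured by luminescent aminoluciferin substrate cleavage after 16 hr compound treatment of H-4-II-E cells in complete medium. Increase normalized between DMSO (basal) and 100 uM tamoxifen (100%); Hill-equation AC50 from concentration-response.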

A short description of assay [9]: Cellular Toxicity (caspase-3) Hek293 (AID 664).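 Further: cells exposed to compound for 16 h at 37 °C before readout.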 The following applies: HEK293 caspase-3 activation, DMSO = 0%, 100 µM tamoxifen = 100%; at 92.2 µM (top of the series). In short, it runs like this:
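Concentration-response qHTS: caspase 3/7 activation measured by luminescent aminoluciferin substrate cleavage after 16 h compound exposure of Hek 293 cells. AC50 from Hill equation, with DMSO as basal and 100 uM tamoxifen as 100%.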

Assay [10] can be described thus: Cellular Toxicity (caspase-3) N2a (AID 665).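 Further: compound exposure lasted 16 h at 37 °C before readout.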 In short, it runs like this: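 Caspase-3/7 activation measured as luminescence from Caspase-Glo reagent (1 h, room temperature) after 16 h compound exposure of mouse N2a cells. AC50 values from Hill-equation concentration-response, scaled between DMSO and 10 uM staurosporine.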
A short description of assay [11]: Cellular Toxicity (caspase-3) NIH 3T3 (AID 666).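 Further: 0% = DMSO basal and 100% = 100 µM tamoxifen stimulation.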 In short, it runs like this:
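Caspase-Glo 3/7 luminescence reported caspase activation in 1000 NIH 3T3 cells/well after 16 h compound exposure at 37 C. DMSO set basal and 100 uM tamoxifen set 100% stimulation; concentration-response modeled with the Hill equation for AC50.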

A short description of assay [12]: Cellular Toxicity (caspase-3) Renal Proximal Tubule (AID 667).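 Further: cells exposed to compound for 16 hours at 37 °C before detection; 0% = DMSO basal and 100% = 10 µM staurosporine.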 In short, it runs like this:
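Primary rat proximal tubule cells, 1000/well, 5 h plating at 37 °C, then compound 16 h at 37 °C. Caspase-Glo 3/7 reagent, 1 h RT, luminescence. Normalized to DMSO (basal) and 10 uM staurosporine (100%); Hill-fit AC50.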

Assay [13] is described as follows: Confirmation and Secondary Assay for Modulators of Hemoglobin Beta Chain Splicing at IVS2 654 locus (AID 910).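 Further: HeLa cells stably carrying EGFP split by mutant beta-globin IVS2-654 intron; per-well total GFP intensity by laser scanning cytometry after 2-day treatment; % of control where 0% means no effect.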 In short, it runs like this: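 Readout: per-well total peak green fluorescence (488 nm ex, 500–520 nm em) from objects 5–250 µm, reflecting correct splicing of an EGFP-654 reporter. Compounds were applied for 2 days at 37 °C to overnight-plated HeLa EGFP-654 cells; controls were DMSO and 500 nM IVS2-654 PNA.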

Assay [14] is described as follows: Cellular Toxicity (caspase-3) SK-N-SH (AID 661).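 Further: 0% = DMSO basal and 100% = 10 µM staurosporine.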 The following applies: SK-N-SH caspase-3 activation, qHTS; caspase-3 activation: at 91.7 µM (top of the series), DMSO as zero, staurosporine as full. In short, it runs like this: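 Caspase 3/7 activation was read by luminogenic substrate cleavage after 16 hour treatment of SK-N-SH cells. Signal was scaled between DMSO and 10 uM staurosporine, and concentration-response data were fitted with the Hill equation for AC50.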

For assay [15], the target named is Cytochrome P450 3A4 (Homo sapiens) (UniProt P08684). As to the kind of experiment: qHTS Assay for Inhibitors and Substrates of Cytochrome P450 3A4 (AID 884). Further: nearly all actives have a fitted effect of over 50% in size. Further: potency means the concentration at half of the fitted maximal effect. In short, it runs like this: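 Luminescent readout of luciferin produced by CYP3A4 (20 nM) dealkylation of Luciferin-PPXE, 25 uM (its KM). NADPH-driven reaction ran 60 min at RT after 10 min compound preincubation; data scaled to 57 uM ketoconazole as 100% inhibition.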
(In general: In qHTS, concentration-response curves come from the screen itself.)

Assay [16] concerns the target Guanine nucleotide-binding protein G(i) subunit alpha-1 (Homo sapiens) (UniProt P63096). The assay is described as follows: qHTS Assay for Inhibitors of RGS12 GoLoco Motif Activity (Green Fluorophore) (AID 879).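 Further: 0% = labeled peptide with Gαi1 and full inhibition = labeled peptide alone without protein; negative values mean loss of peptide binding seen as reduced polarization.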 In short, it runs like this:
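A drop in FITC polarization marked displacement of the FITC-tagged RGS12 GoLoco peptide (10 nM) from Gαi1 (50 nM). Compounds were incubated 10 min at room temperature in Tris pH 7.5 buffer containing 150 mM NaCl, 0.1 mM GDP and 0.05% NP40; unlabeled peptide titration served as control.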

The target in assay [17] is Cytochrome P450 2C9 (Homo sapiens) (UniProt P11712). The assay is described as follows: qHTS Assay for Inhibitors and Substrates of Cytochrome P450 2C9 (AID 883). Further: on the % scale 0 is the no-effect control and ±100 the full control effect; nearly all actives have a fitted effect of over 60% in size. In short, it runs like this: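 Luminescent read-out of deoxyluciferin hydroxylation, normalized to 57uM sulphaphenazole (AC100). Reaction: 10nM enzyme, 100uM Luciferin-H (equal to KM), 25mM KPO4, 10 min compound preincubation, then 60 min with NADPH regeneration, both at 37C.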

Unmarked numbers belong to inactive results. Records with an inconclusive call do not appear. The source made the active and inactive calls. The call rests on the fitted dose curve; in most records, active means well fitted curve in the direction sought with a large enough effect; inconclusive means small, poorly fitted or top-dose-only effect, or another doubt; inactive means no such curve, though single readings can be large; an effect the other way counts as inactive or inconclusive.

Chain of Cytochrome P450 3A4 (Homo sapiens) (P08684 whole entry, looked up): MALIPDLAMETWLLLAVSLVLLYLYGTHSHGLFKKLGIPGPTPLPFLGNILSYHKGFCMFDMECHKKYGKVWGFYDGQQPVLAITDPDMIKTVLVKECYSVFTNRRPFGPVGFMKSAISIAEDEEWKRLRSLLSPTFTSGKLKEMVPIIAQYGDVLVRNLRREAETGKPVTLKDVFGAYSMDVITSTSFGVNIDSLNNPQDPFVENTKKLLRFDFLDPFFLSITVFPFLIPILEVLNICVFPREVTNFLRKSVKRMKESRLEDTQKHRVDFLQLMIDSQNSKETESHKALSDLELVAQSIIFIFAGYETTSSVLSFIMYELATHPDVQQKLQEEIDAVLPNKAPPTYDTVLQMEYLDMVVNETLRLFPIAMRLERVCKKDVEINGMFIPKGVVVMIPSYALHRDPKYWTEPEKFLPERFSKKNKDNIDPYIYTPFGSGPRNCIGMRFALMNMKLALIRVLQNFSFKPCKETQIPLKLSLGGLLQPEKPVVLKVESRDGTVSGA
Chain of Guanine nucleotide-binding protein G(i) subunit alpha-1 (Homo sapiens) (P63096 whole entry, looked up): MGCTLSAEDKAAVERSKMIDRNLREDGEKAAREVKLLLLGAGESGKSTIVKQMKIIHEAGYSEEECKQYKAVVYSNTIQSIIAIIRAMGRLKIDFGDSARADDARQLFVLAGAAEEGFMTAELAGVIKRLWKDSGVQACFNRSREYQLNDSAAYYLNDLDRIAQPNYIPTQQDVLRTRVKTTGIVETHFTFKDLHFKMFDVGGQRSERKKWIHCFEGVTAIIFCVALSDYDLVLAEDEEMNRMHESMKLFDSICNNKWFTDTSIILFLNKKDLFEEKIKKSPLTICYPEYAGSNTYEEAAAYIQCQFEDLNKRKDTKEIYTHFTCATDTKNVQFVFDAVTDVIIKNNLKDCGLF
Chain of Cytochrome P450 2C9 (Homo sapiens) (P11712 whole entry, looked up): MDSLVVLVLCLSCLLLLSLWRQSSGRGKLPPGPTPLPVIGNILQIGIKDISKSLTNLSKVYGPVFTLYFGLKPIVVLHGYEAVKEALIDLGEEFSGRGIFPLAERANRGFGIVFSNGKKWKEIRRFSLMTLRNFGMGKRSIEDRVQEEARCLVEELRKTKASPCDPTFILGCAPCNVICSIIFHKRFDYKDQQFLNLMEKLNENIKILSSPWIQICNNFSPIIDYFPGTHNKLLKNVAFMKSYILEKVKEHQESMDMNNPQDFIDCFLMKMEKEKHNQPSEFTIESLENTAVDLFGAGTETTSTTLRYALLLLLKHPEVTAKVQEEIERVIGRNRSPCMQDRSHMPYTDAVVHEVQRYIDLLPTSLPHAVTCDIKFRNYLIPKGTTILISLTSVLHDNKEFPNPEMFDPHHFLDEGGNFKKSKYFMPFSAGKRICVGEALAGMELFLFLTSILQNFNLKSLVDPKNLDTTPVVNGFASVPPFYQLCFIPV

Regarding `CC[C@H]1OC(=O)[C@H](C)[C@@H](O[C@H]2C[C@@](C)(OC)[C@@H](O)[C@H](C)O2)[C@H](C)[C@@H](O[C@@H]2O[C@H](C)C[C@H](N(C)C)[C@H]2O)[C@](C)(O)C[C@@H](C)CN(C)[C@H](C)[C@@H](O)[C@]1(C)O`, the result in assay [1], in [3], in assay [6], in assay [7], in assay [8] and in assay [10] was inactive. Moreover, the call in [11] and in [12] was inactive. Moreover, the Potency result in assay [2], in assay [4] and in [5] was “inactive” each time. Further, in [9], the caspase-3 activation is 0.727%.
Take `CC1CCCC(C)N1NC(=O)c1ccc(Cl)c(S(N)(=O)=O)c1` (stereo not given): the Potency result in assay [13] is “inactive”.
As to `O=C1c2ccccc2C(=O)c2c1ccc(O)c2O`, the Potency result in assay [13] was “inactive”.
The same measure, in the same setting: to `CC1CCC(NC(=O)N(CCCl)N=O)CC1` (stereo not given) belongs “inactive”.
As to `C[C@H]1O[C@@H](O[C@H]2[C@@H](O)C[C@H](O[C@H]3[C@@H](O)C[C@H](O[C@H]4CC[C@@]5(C)[C@H](CC[C@@H]6[C@@H]5C[C@@H](O)[C@]5(C)[C@@H](C7=CC(=O)OC7)CC[C@]65O)C4)O[C@@H]3C)O[C@@H]2C)C[C@H](O)[C@@H]1O`, the compound was classed as inactive in assay [1], in assay [3], in assay [6], in [7], in [8] and in assay [10]. For the same compound, the result in [11] and in assay [12] was inactive. In assay [2], the Potency is 0.0126 µM (active). Moreover, the Potency entry in assay [4], in assay [5] and in assay [14] was “inactive” throughout. In addition, the caspase-3 activation in [9] was -3.59%.
Turning to `CO/N=C(/C(=O)N[C@@H]1C(=O)N2C(C(=O)O)=C(COC(N)=O)CS[C@H]12)c1ccco1`, the result in assay [1], in [3], in assay [6], in assay [7], in [8] and in [10] was inactive. Besides, the compound was called inactive in [11] and in assay [12]. Further, the Potency entry in assay [2], in assay [4], in assay [5], in assay [14] and in assay [15] was “inactive” throughout. Further, in assay [9], the caspase-3 activation was 0.731%.
With `C=C1C(CCl)(CCl)C2(Cl)C(Cl)C(Cl)C1(Cl)C2(Cl)Cl` (stereo not given), the call in [1] and in [11] was inactive. For the same compound, the Potency in [4] was 39.8 µM (active); in assay [5] it was 63.1 µM (active); in assay [15] it was 5.01 µM (active). For the same compound, the values for the caspase-3 activation in assay [14] and in assay [9] were 90.5% (active) and 252% (active), respectively.
Take `C[C@@](Cc1ccc(O)c(O)c1)(NN)C(=O)O`: in [16], the result was inactive.
As to `CC(=O)Nc1ccc(OC(=O)c2ccccc2O)cc1`, in assay [13], the Potency result was “inactive”.
On to `CC(=O)Oc1cccc2c1C(=O)c1c(OC(C)=O)cc(C(=O)O)cc1C2=O`, for which the Potency result in [13] is “inactive”.
For `N#Cc1ccc2c(c1)N(CCCN1CCC(O)CC1)c1ccccc1S2`, the Potency entry in assay [13] was “inactive”.
Consider `CC(=O)Oc1cccc(C(=O)O)c1OC(C)=O`, for which the Potency entry in [15] and in assay [13] was “inactive” throughout.
For `O=C(O)Cc1nn(Cc2ccc(Br)cc2F)c(=O)c2ccccc12`, in [17], the Potency result was “inactive”.
As to `CC(C)c1nc(N(C)S(C)(=O)=O)nc(-c2ccc(F)cc2)c1/C=C/C(O)CC(O)CC(=O)O` (stereo not given), the Potency result in assay [13] was “inactive”.
On to `C[C@H](CCC(=O)O)[C@H]1CC[C@H]2[C@@H]3CC[C@@H]4C[C@H](O)CC[C@]4(C)[C@H]3C[C@H](O)[C@]12C`, for which the compound was called inactive in assay [1], in assay [3], in assay [6], in [7], in assay [8] and in assay [10]. Further, the call in assay [11] and in [12] was inactive. In addition, the Potency result in [2], in [4], in assay [5] and in assay [14] was “inactive” each time. For the same compound, in [9], the caspase-3 activation was -1.48%.
